This is an account of results in PubChem BioAssay AID1076 (NMMLSC, 2008).

Molecules are shown by their SMILES. A number with no mark means an inactive call. Calls of active or inactive are those of the source.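 Rule for the calls: active = cell event count below 40, meaning activity score above 60 where score is 100 minus count; inactive = the rest.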

This experiment in a line: cytotoxicity in LNCaP prostate cells – cell-based, cell event count, single point, cytotoxicity control for prostate differentiation activator project, confirmation (AID 1076).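 Note: counts scatter-gated live cells after medium removal discards detached dead cells.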 Particulars: LNCaP cell loss, flow cytometry event count, 4 d; at 100 µM; hits give low values.
As for `COc1ccc(-c2noc(-c3cc(Cl)ccc3Cl)n2)cc1OC`, the cell event count is 77.

`Cc1cc2c(=O)n(CC(=O)N3CCN(c4ccccc4)CC3)cnc2s1`: the cell event count was 184.

Regarding `CCN1CCN(C(c2cccs2)C(C)NS(=O)(=O)c2ccc(Br)cc2)CC1` (stereo unspecified), the cell event count is 17 (active).

`Cc1ccc2c(c1)c1c(n2CC(O)Cn2c(C)nc3ccccc32)/C(=N\O)CCC1` (stereo unspecified): the cell event count is 16.

With `COc1ccc2c(c1)CCc1c(C(=O)Nc3cc(C)n(Cc4ccc(Cl)cc4)n3)noc1-2`, the cell event count was 43.

On to `O=C(NCCCN1CCN(c2cccc(Cl)c2)CC1)C1CCC(=O)N1Cc1ccccc1Cl` (stereo unspecified), for which the cell event count is 12.

Consider `O=C(Cn1ccc2ccccc2c1=O)NCCC(=O)N1CCN(c2cccc(C(F)(F)F)c2)CC1`, for which the cell event count is 232.

With `CCn1c(=O)cc(SCC(=O)NCCCN2CCN(c3ccc(F)cc3)CC2)c2ccccc21`, the cell event count was 14.

Turning to `N#CC(C(=O)c1ccco1)c1ccccn1` (stereo unspecified), the cell event count is 40 (active).

Take `Cc1ccccc1-c1nc(CN2CCC(C(=O)NCC3CCCO3)CC2)c(C)o1` (stereo unspecified): the cell event count was 71.

Consider `C=CCn1c(=N)n(CC(O)COc2ccccc2OC)c2ccccc21` (stereo unspecified), for which the cell event count is 29.

Turning to `CCOC(=O)N1CCC(NC(=O)c2cc3c(-c4cccc(OC)c4)nn(C)c3s2)CC1`, the cell event count is 142.

As to `O=C(NCC(c1cccnc1)N1CCOCC1)c1cccc(Cl)c1` (stereo unspecified), the cell event count is 175.

Regarding `CCOc1nc(-c2ccccc2O)nc2ccccc12`, the cell event count is 252.

For the compound `Cc1ccc(C)c2[nH]c(=O)c(CN(CCN3CCCC3)C(=O)Nc3cccc(Cl)c3)cc12`, the cell event count is 5.

In the case of `Cc1ccccc1-c1nc(CN2CCC(C(=O)NCc3ccco3)CC2)c(C)o1`, the cell event count is 158.
